Each structure is given as a SMILES string. Compounds without any hit were thinned out: in the full panel of roughly 83,000, 20% have a hit.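 Cell lines were cultured in 96-well plates, exposed to a single compound concentration, and assessed for percent growth 48 hours later.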 Calls of active or inactive are those of the source.

For the test, the system named is SK-MEL-5 melanoma. As to the kind of experiment: NCI-60 one-dose screen, 48 h (100 = growth as untreated, 0 = no growth, -100 = all killed). Conditions: 10 µM. The procedure: Growth inhibition of the SK-MEL-5 human tumor cell line is measured as a screen for anti-cancer activity. Cells are grown in 96 well plates and exposed to the test compound for 48 hours. Compounds are tested at a single concentration, which is 10^-5 M for most compounds. The reported endpoint is percent growth (GI% or GIPRCNT), where numbers from 0 - 100% represent growth inhibition, and numbers from -100% - 0 represent cell death. For example, a value of 40 represents 60% growth inhibition. A value of 0 means no net growth occurred over the course of the experiment. A value of -40 indicates 40% of cells at the beginning of the experiment died by the end of the experiment. A value of -100 means all cells are dead at the end of the experiment.
NCI-60 Human Tumor Cell Lines Screen was performed using the standard one-dose NCI protocol, which is described in more detail at https://dtp.cancer.gov/discovery_development/nci-60/default.htm.
Compounds with GIPRCNT values below 10 were considered active. Activity score was based on GIPRCNT using the following formula: […]
Score is 0 for GIPRCNT values of 100 or above, 50 for GIPRCNT values of 0, and 100 for GIPRCNT values of -100.
Regarding `N#CCc1ccc([N+](=O)[O-])cc1`, the growth was 101% (inactive).

Consider `CCC/C=C(\C)C(C)(C#N)C(=O)OCC` (stereo not given), for which the growth was 103% (inactive).

Regarding `Cc1ccc(/C=C2\SC(=S)N(c3ccc(F)cc3)C2=O)o1`, the growth is 88.2% (inactive).

Turning to `CCCCC(=O)c1ccc(OC)cc1`, the growth is 96.5% (inactive).

`Oc1ccc2c(c1)OCC1(O)Cc3cc(O)c(O)cc3C21` (stereo not given): the growth is 95.5% (inactive).

In the case of `O=C1NC(=O)C2C(=O)NC(=O)C1C21CCc2ccccc21` (stereo not given), the growth is 96.3% (inactive).

As for `O=c1c2ccccc2c(Br)c(Br)c2ccccc12`, the growth is 109% (inactive).

In the case of `CCOC(=O)Nc1nn[nH]n1`, the growth is 103% (inactive).

With `O=C1OC(c2ccc(F)cc2)CC1CN1CCOCC1` (stereo not given), the growth is 104% (inactive).

On to `NC(C(=O)O)c1ccc([N+](=O)[O-])cc1` (stereo not given), for which the growth is 105% (inactive).

Take `CCCCNC1(C#N)CCN(Cc2ccccc2)CC1`: the growth was 107% (inactive).

In the case of `COc1cccc(COC(=O)Nc2ccccc2)c1OC`, the growth is 98.2% (inactive).

Consider `CC(=O)c1ccc2c(ccc3ccccc32)c1`, for which the growth was 96.8% (inactive).

For `CCCNc1ccc(C2=NCCCN2)cc1`, the growth was 97.5% (inactive).

Turning to `O=C(Nc1cccc(NC(=O)Nc2cc(C(F)(F)F)ccc2Cl)c1)Nc1cc(C(F)(F)F)ccc1Cl`, the growth is 29.4% (inactive).

For `O=C(c1ccccc1)C1CCC1`, the growth was 107% (inactive).

Turning to `CCNc1nc2c(cnn2C)c(=O)[nH]1`, the growth is 96.7% (inactive).

Take `CC(=O)OCC1CCCO1` (stereo not given): the growth is 101% (inactive).

For the compound `O=C(CC(=O)c1ccccc1O)c1ccccc1`, the growth is 77.6% (inactive).

As for `CCCNC(=O)c1ccc(S(N)(=O)=O)cc1`, the growth is 101% (inactive).

In the case of `N#Cc1ccc(NC(=O)Nc2cccc(C#N)c2)cc1`, the growth was 81.8% (inactive).

As to `O=C(O)c1ccc(S(=O)(=O)O)cc1`, the growth was 110% (inactive).

Take `COc1ccc(C(O)c2ccccc2)cc1` (stereo not given): the growth is 99.3% (inactive).

Turning to `O=C(Cc1ccccc1)Cc1ccccc1`, the growth is 96.5% (inactive).

As for `Cc1ccccc1C1N=C2Oc3ccccc3C=C2C(=O)N1` (stereo not given), the growth is 30.7% (inactive).

For `COc1ccc(C(=O)C(Br)C(Br)C(=O)O)cc1` (stereo not given), the growth was 101% (inactive).

In the case of `OC1OC(COC(c2ccccc2)(c2ccccc2)c2ccccc2)C(O)C(O)C1O` (stereo not given), the growth was 100% (inactive).

Take `COC(=O)Nc1nc2ccc(C(=O)c3ccc(F)cc3)cc2[nH]1`: the growth is 13.6% (inactive).

In the case of `Cc1cccc([N+](=O)[O-])c1Cl`, the growth was 98.8% (inactive).

`COc1ccc(/C(C#N)=C2C=C/C(=N/O)c3ccccc3\2)cc1`: the growth was -28.9% (active).

For the compound `CC1OC(Oc2c(-c3ccc(O)c(O)c3)oc3cc(O)cc(O)c3c2=O)C(O)C(O)C1O` (stereo not given), the growth was 91.8% (inactive).

On to `OCC1OC(OC2C(O)C(CO)OC2(CO)OC2OC(CO)C(O)C(O)C2O)C(O)C(O)C1O` (stereo not given), for which the growth is 109% (inactive).

As to `COc1cc(C(N)=O)cc(OC)c1OC`, the growth is 106% (inactive).

`O=S(=O)(O)c1ccc(O)c2ccccc12`: the growth is 114% (inactive).

Regarding `O=[N+]([O-])c1cccc2nsnc12`, the growth is 94.9% (inactive).

As for `COc1ccc(-c2cc3c(nn2)-c2ccccc2C3=O)cc1`, the growth is 85.3% (inactive).

In the case of `O=c1[nH]c(O)c(/C=C2/C=Nc3ccccc32)[nH]1`, the growth was 91.2% (inactive).

For `CC1(C)/C(=C\CO)C2CCC1C2` (stereo not given), the growth is 102% (inactive).

Consider `Brc1cnc2ccccc2c1`, for which the growth was 106% (inactive).

For the compound `O=C(O)c1cc([N+](=O)[O-])ccc1Cl`, the growth was 100% (inactive).
